Screen size: about 5,500 compounds; about 2,000 (36%) were called active. Roughly 18% stayed inconclusive and do not appear here. Rule as the data show it: active = normalized growth mostly below about 0.91 (no sharp cut-off); inconclusive = no clear call, values can overlap the other calls; inactive = mostly above about 0.92. The list shows a part of the results.
Assay: chemical genetic growth profiling, strain panel (AID 1159580);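 also: tested at 20 µM; growth read once vehicle control cultures reached saturation at 30 °C; 1 = growth at the plate median or of vehicle wells; lower values mean less growth of the strain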
Settings: S. cerevisiae deletion strains, growth OD

Measured: normalized growth

O=C(/C=C/c1ccc(O)c(O)c1)OC(Cc1ccc(O)c(O)c1)C(=O)O (stereo not given)
inactive: locus YAL021C, strain ccr4, hits give low values 1.07 | locus YAL026C, strain drs2, hits give low values 1.03 | locus YAL030W, strain snc1, hits give low values 1.01 | locus YBL061C, strain skt5, hits give low values 1.05 | locus YBR009C, strain hhf1, hits give low values 1.01 | locus YBR023C, strain chs3, hits give low values 1.04 | locus YBR171W, strain sec66, hits give low values 1.01 | locus YBR231C, strain swc5, hits give low values 0.994 | locus YBR279W, strain paf1, hits give low values 1.02 | locus YCL011C, strain gbp2, hits give low values 1.02 | locus YCL016C, strain dcc1, hits give low values 1.05 | locus YCL061C, strain MRC1, hits give low values 1.03 | locus YCL069W, strain vba3, hits give low values 1.02 | locus YCR088W, strain abp1, hits give low values 1.02 | locus YDL005C, strain med2, hits give low values 1.01 | locus YDL040C, strain nat1, hits give low values 1.02 | locus YDR001C, strain nth1, hits give low values 1.02 | locus YDR069C, strain doa4, hits give low values 1.03 | locus YDR137W, strain rgp1, hits give low values 1.09 | locus YDR159W, strain sac3, hits give low values 0.922 | locus YDR195W, strain ref2 1.07 | locus YDR297W, strain sur2, hits give low values 1.02 | locus YDR334W, strain swr1, hits give low values 1.04 | locus YDR335W, strain msn5, hits give low values 1.03 | locus YDR392W, strain spt3, hits give low values 0.885 | locus YEL003W, strain gim4, hits give low values 0.999 | locus YEL037C, strain rad23, hits give low values 1.02 | locus YEL061C, strain CIN8 (second series), hits give low values 1.02 | locus YER015W, strain faa2, hits give low values 1.01 | locus YER016W, strain bim1, hits give low values 1.04 | locus YER111C, strain swi4, hits give low values 1.01 | locus YER155C, strain BEM2 (second series), hits give low values 0.997 | locus YFR010W, strain ubp6, hits give low values 0.997 | locus YGL167C, strain pmr1, hits give low values 1.01 | locus YGL173C, strain kem1, hits give low values 0.995 | locus YGL227W, strain vid30, hits give low values 1.02 | locus YGL240W, strain doc1, hits give low values 1.04 | locus YGL253W, strain hxk2, hits give low values 1.05 | locus YHR013C, strain ard1, hits give low values 0.999 | locus YHR027C, strain rpn1, hits give low values 1 | locus YHR030C, strain SLT2, hits give low values 0.982 | locus YHR079C, strain IRE1, hits give low values 0.989 | locus YHR142W, strain chs7, hits give low values 1.04 | locus YJL092W, strain hpr5, hits give low values 1.02 | locus YJL095W, strain BCK1 (second series), hits give low values 1.03 | locus YJL095W, strain BCK1, hits give low values 0.999 | locus YJL115W, strain asf1, hits give low values 1.02 | locus YJL129C, strain trk1, hits give low values 1.03 | locus YJL154C, strain vps35, hits give low values 1.02 | locus YJL164C, strain tpk1, hits give low values 0.99 | locus YJL166W, strain qcr8, hits give low values 1.03 | locus YJL187C, strain SWE1, hits give low values 1.03 | locus YJR066W, strain TOR1, hits give low values 0.912 | locus YKL160W, strain elf1, hits give low values 1.04 | locus YKR026C, strain gcn3, hits give low values 1.03 | locus YKR091W, strain srl3, hits give low values 1.01 | locus YLL001W, strain dnm1, hits give low values 1 | locus YLL026W, hits give low values 1.02 | locus YLL041C, strain sdh2, hits give low values 1.02 | locus YLR027C, strain aat2, hits give low values 1.04 | locus YLR113W, strain HOG1, hits give low values 0.979 | locus YLR221C, strain rsa3, hits give low values 0.989 | locus YLR258W, strain gsy2, hits give low values 1.01 | locus YLR262C, strain YPT6 (second series), hits give low values 1.05 | locus YLR320W, strain mms22, hits give low values 1 | locus YLR342W, strain FKS1, hits give low values 1.02 | locus YLR357W, strain rsc2, hits give low values 1.04 | locus YLR370C, strain arc18, hits give low values 1.03 | locus YLR384C, strain iki3, hits give low values 1 | locus YML120C, strain ndi1, hits give low values 0.994 | locus YMR058W, strain fet3, hits give low values 0.932 | locus YMR125W, strain sto1, hits give low values 1.02 | locus YMR129W, hits give low values 1.02 | locus YMR205C, strain PFK2, hits give low values 1.08 | locus YMR231W, strain pep5, hits give low values 1.01 | locus YNL071W, strain lat1, hits give low values 1.01 | locus YNL183C, strain NPR1, hits give low values 0.905 | locus YNL209W, strain ssb2, hits give low values 1 | locus YNL248C, strain rpa49, hits give low values 1.03 | locus YNL322C, strain KRE1 (second series), hits give low values 1.03 | locus YNR049C, strain mso1, hits give low values 1.02 | locus YOR001W, strain rrp6, hits give low values 0.965 | locus YOR070C, strain gyp1, hits give low values 1.01 | locus YOR080W, strain dia2, hits give low values 1.02 | locus YOR083W, strain WHI5, hits give low values 0.988 | locus YOR106W, strain vam3, hits give low values 1.05 | locus YOR231W, strain MKK1, hits give low values 1 | locus YOR265W, strain rbl2, hits give low values 1.01 | locus YOR270C, strain vph1, hits give low values 1.07 | locus YOR290C, strain snf2, hits give low values 1.04 | locus YPL051W, strain arl3, hits give low values 1.04 | locus YPL078C, strain atp4, hits give low values 1.06 | locus YPL106C, strain sse1, hits give low values 1.06 | locus YPL240C, strain hsp82, hits give low values 1.02 | locus YPL256C, strain CLN2, hits give low values 1
